PubChem BioAssay (Tox21)
Several values for one entry are separate records, joined by “and”; a condition that tells them apart may be missing. Identical values can stand only once. Records with an inconclusive call do not appear. Activity calls are given as the source filed them. Calls follow the shape of the dose curve; as a rule, active = well fitted inhibition curve with a large enough effect in the repeat runs; inconclusive = weak or mixed curves; inactive = no such curve, though single readings can be large or run the other way.

Molecular target: Cytochrome P450 2C9 (Homo sapiens) (UniProt P11712)
Sequence (P11712 whole entry, looked up): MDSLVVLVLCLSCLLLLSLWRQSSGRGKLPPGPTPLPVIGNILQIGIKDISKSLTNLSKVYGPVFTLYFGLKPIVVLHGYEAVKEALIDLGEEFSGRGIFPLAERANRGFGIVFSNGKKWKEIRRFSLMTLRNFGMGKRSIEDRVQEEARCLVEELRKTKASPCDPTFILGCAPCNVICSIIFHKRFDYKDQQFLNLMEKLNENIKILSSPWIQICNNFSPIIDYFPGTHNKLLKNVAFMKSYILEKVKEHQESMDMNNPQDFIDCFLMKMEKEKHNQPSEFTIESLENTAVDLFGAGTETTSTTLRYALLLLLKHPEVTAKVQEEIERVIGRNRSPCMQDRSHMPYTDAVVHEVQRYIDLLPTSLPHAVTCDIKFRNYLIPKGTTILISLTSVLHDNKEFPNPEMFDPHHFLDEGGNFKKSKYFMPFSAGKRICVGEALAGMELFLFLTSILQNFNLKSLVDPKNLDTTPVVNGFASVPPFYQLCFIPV
Test: Cytochrome P450 Family 2 Subfamily C Member 9 (CYP2C9) small molecule antagonists: luciferase reporter qHTS assay (AID 1671198)
Conditions: P450-Glo CYP2C9 enzyme assay, luciferin luminescence; series mostly up to 115 µM
In short: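 P450-Glo proluciferin substrate with CYP2C9 enzyme; 10 min RT preincubation, then NADPH regeneration 1 h at 37C; luciferin detection reagent 20 min RT, luminescence in relative luminescence units.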
Also: nearly all actives have a fitted effect of over 50% in size.
Potency is read from the fitted curve at half-maximal effect.

Row | Compound | Potency
1 | O=C(O)c1ccccc1C(=O)Nc1cccc2ccccc12 | 17.8 µM (active)
2 | CNC(C)Cc1ccccc1OC (stereo unspecified) | inactive
3 | COC(=O)C(C)N(C(=O)Cc1ccccc1)c1c(C)cccc1C (stereo unspecified) | 22.4 µM (active)
4 | CC(C)=CCOc1c2occc2cc2ccc(=O)oc12 | 0.617 µM (active)
5 | CCCCNP(N)(N)=S | 35.6 µM (active)
6 | COC(=O)C(Br)CBr (stereo unspecified) | inactive
7 | Cc1ccc2ccccc2c1 | inactive
8 | COC(C)(C)CCC[C@H](C)C/C=C/C(C)=C/C(=O)OC(C)C | 22.4 µM (active)
9 | CCCC(=O)Cl | inactive
10 | Cc1cc(=O)[nH]o1 | 110 µM (active)
11 | CCCN(CCCl)c1c([N+](=O)[O-])cc(C(F)(F)F)cc1[N+](=O)[O-] | 20 µM (active)
12 | COc1cc(CC(C)N)cc2c1OCO2 (stereo unspecified) | inactive
13 | CCOP(=O)(OCC)SCCSCC | inactive
14 | CC(C)(C)C(O)C(Oc1ccc(Cl)cc1)n1cncn1 (stereo unspecified) | 33.6 µM (active)
15 | NC(=O)C(Cl)(Cl)Cl | inactive
16 | CCOP(O)OCC | inactive
17 | CCCCCCCCCCOC(=O)c1ccccc1C(=O)OCCCCCCCCCC | inactive
18 | O=NN1CCCCCC1 | inactive
19 | C=CCCl | inactive
20 | CC1(C)[C@H](C=C(Cl)Cl)[C@@H]1C(=O)O[C@@H](C#N)c1cccc(Oc2ccccc2)c1 | 3.56 µM (active)
21 | CCOP(=S)(OCC)Oc1nc(Cl)c(Cl)cc1Cl | 7.99 µM (active) and 10 µM (active)

Molecular target: Cytochrome P450 1A2 (Homo sapiens) (UniProt P05177)
Sequence (P05177 whole entry, looked up): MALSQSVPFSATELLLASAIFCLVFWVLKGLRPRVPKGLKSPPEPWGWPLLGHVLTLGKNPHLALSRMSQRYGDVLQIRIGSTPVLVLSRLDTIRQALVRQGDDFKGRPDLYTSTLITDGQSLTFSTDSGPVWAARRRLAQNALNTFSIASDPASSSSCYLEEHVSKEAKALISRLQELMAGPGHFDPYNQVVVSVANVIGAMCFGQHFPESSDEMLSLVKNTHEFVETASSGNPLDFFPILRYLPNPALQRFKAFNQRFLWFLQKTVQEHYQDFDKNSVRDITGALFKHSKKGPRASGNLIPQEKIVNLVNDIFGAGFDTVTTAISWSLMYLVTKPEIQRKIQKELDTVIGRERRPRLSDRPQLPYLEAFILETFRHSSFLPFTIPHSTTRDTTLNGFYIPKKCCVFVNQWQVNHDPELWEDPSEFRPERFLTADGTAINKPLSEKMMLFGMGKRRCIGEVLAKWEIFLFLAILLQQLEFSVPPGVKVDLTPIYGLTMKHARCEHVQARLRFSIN
Test: Cytochrome P450 Family 1 Subfamily A Member 2 (CYP1A2) small molecule antagonists: luciferase reporter qHTS assay (AID 1671199)
Conditions: P450-Glo CYP1A2 enzyme, luciferin luminescence, 1 h; series mostly up to 115 µM
In short: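 Room-temperature CYP1A2 reaction with proluciferin substrate: compounds added from DMSO, 10 min preincubation, NADPH regeneration for 1 h. Luciferin detection reagent then added; luminescence recorded as RLU.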

Row | Compound | Potency
22 | O=C(O)c1ccccc1C(=O)Nc1cccc2ccccc12 | 12.6 µM (active)
23 | CNC(C)Cc1ccccc1OC (stereo unspecified) | inactive
24 | COC(=O)C(C)N(C(=O)Cc1ccccc1)c1c(C)cccc1C (stereo unspecified) | inactive
25 | CC(C)=CCOc1c2occc2cc2ccc(=O)oc12 | 0.229 µM (active)
26 | CCCCNP(N)(N)=S | inactive
27 | COC(=O)C(Br)CBr (stereo unspecified) | 35.6 µM (active)
28 | COC(C)(C)CCC[C@H](C)C/C=C/C(C)=C/C(=O)OC(C)C | 35.6 µM (active)
29 | COC(N)=O | 35.6 µM (active)
30 | NC(=O)CI | 35.9 µM (active)
31 | NNC(=O)c1cccnc1 | 12.7 µM (active)
32 | Cc1cc(=O)[nH]o1 | inactive
33 | CCCN(CCCl)c1c([N+](=O)[O-])cc(C(F)(F)F)cc1[N+](=O)[O-] | 12.6 µM (active)
34 | COc1cc(CC(C)N)cc2c1OCO2 (stereo unspecified) | 74.1 µM (active)
35 | CCOP(=O)(OCC)SCCSCC | 34 µM (active)
36 | CCCCCCC#N | 38.7 µM (active)
37 | Brc1ccc(Oc2ccccc2)cc1 | 25.2 µM (active)
38 | CCOP(O)OCC | inactive
39 | Cc1ccc(N)cc1C | 4.52 µM (active)
40 | O=C(NC(=O)c1c(F)cccc1F)Nc1cc(Cl)c(Oc2ncc(C(F)(F)F)cc2Cl)c(Cl)c1 | inactive
41 | C=CCC1([C@H](C)CCC)C(=O)NC(=O)NC1=O | inactive
42 | CCCCCCCCCCOC(=O)c1ccccc1C(=O)OCCCCCCCCCC | inactive
43 | IC(I)=C(I)I | 10 µM (active)
44 | CC1(C)[C@H](C=C(Cl)Cl)[C@@H]1C(=O)O[C@@H](C#N)c1cccc(Oc2ccccc2)c1 | inactive
45 | C=CC(=O)OC(C)(C)C | 2.43 µM (active)
46 | CCOP(=S)(OCC)Oc1nc(Cl)c(Cl)cc1Cl | 2.53 µM (active) and 3.56 µM (active)
